Consider seven compounds from PubChem BioAssay (Tox21).

Unmarked numbers belong to inactive results. Records with an inconclusive call do not appear. Active and inactive are the calls of the source. Unless noted, calls come from the whole dose curve.

The nature of experiment [1]: Nuclear factor erythroid 2-related factor 2/antioxidant responsive element (Nrf2/ARE) small molecule agonists: qHTS cell viability counter screen in human keratinocytes (AID 1919968; active = well fitted curve in the direction sought with a large enough effect in the repeat runs; an effect the other way counts as inactive or inconclusive; note: nearly all actives have a fitted effect of over 55% in size; note: potency is the fitted concentration of half-maximal effect). An outline of the steps: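 HaCaT ARE reporter line, 1,500 cells/well; 5 h settle, 37 C/5% CO2; cpd in DMSO pinned; 23 h exposure; CellTiter-Fluor, 1 h; fluorescence.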
(In qHTS, concentration-response curves come from the screen itself.)

Experiment [2] in a line: Nuclear factor erythroid 2-related factor 2/antioxidant responsive element (Nrf2/ARE) small molecule agonists: luciferase reporter gene qHTS assay in human keratinocytes (AID 1919969). Note: nearly all actives have a fitted effect of over 35% in size. In general terms: Reporter assays use an easily measured gene product as a stand-in for the process of interest.
Experiment [3] deals with Gonadotropin-releasing hormone receptor (Homo sapiens) (UniProt P30968). Kind of experiment: Human gonadotropin-releasing hormone receptor (GnRHR) small molecule agonists, calcium flux assay in GnRHR-HEK293 cells (AID 1920063). Note: nearly all actives have a fitted effect of over 35% in size. An outline of the steps:
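GnRHR-HEK293, 1500 cells/well, 18 h 37 C/5% CO2; Ca dye 1 h 37 C; cpd pinned (DMSO), agonist mode; kinetic FL 480/540, 3 min, 1 s reads; 15 conc, n=3.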
A general note: A change in cytosolic calcium serves as a functional read-out for many receptors and channels.

Experiment [4] concerns the target KiSS-1 receptor (Homo sapiens) (UniProt Q969F8). Kind of experiment: Human kisspeptin (KISS1R) small molecule agonists, calcium flux assay in KISS1R-HEK293 cells (AID 1920064; active = well fitted curve in the direction sought with a large enough effect in the repeat runs; an effect the other way counts as inactive or inconclusive). The gist of the method:
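Stable human KISS1R HEK293 line; 18 h plating, 37 C/5% CO2; calcium dye 1 h 37 C; compound pin transfer; kinetic fluorescence Ex/Em 480/540, 3 min.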

A short description of experiment [5]: G protein-coupled receptor (GPCR) small molecule agonists, calcium flux assay: HEK293 wild type cell line counter screen (AID 1920065). The gist of the method: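 Kinetic fluorescence at Ex/Em 480/540, recorded every second over 3 min, served as the read-out after compound addition. Each compound was tested at 15 concentrations in triplicate on cells pre-loaded with calcium dye for 1 h.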

Experiment [6] can be described thus: p53 small molecule agonists, cell-based qHTS assay with human liver microsomes (AID 1963577).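 Note: p53 response element beta-lactamase reporter cells with liver microsomes plus NADPH.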 The gist of the method:
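With metabolic activation: human liver microsomes (0.5 mg/mL final) plus NADPH (0.5 mg/mL final) added alongside compounds to p53RE-bla cells; 16 h 37 C exposure; beta-lactamase read by LiveBLAzer fluorescence.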

Experiment [7] can be described thus: p53 small molecule agonists, cell-based qHTS assay with rat liver microsomes (AID 1963578). An outline of the steps:
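Metabolic activation by rat liver microsomes and NADPH, each 0.5 mg/mL final, added right after compounds to p53RE-bla reporter cells (4,000/well, plated 5 h earlier). 16 h at 37 C, then LiveBLAzer substrate for 2 h at room temperature in the dark; fluorescence read-out.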

The nature of experiment [8]: p53 small molecule agonists, cell-based qHTS assay with human liver microsomes: qHTS cell viability counter screen (AID 1963579). Note: nearly all actives have a fitted effect of over 45% in size. An outline of the steps: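 Metabolic activation used human liver microsomes and NADPH, both 0.5 mg/mL final, over 16 hours at 37 C on p53RE-bla cells (4,000/well). Cytotoxicity measured by CellTiter-Glo luminescence, 30 min at room temperature.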

Experiment [9] is described as follows: p53 small molecule agonists, cell-based qHTS assay with rat liver microsomes: qHTS cell viability counter screen (AID 1963580). Note: nearly all actives have a fitted effect of over 45% in size. Note: potency is the fitted concentration of half-maximal effect. An outline of the steps: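 p53RE-bla HCT-116 cells (4,000/well) rested 5 h at 37 C, then given Tox21 compounds in DMSO with rat liver microsomes (0.5 mg/mL final) plus NADPH (0.5 mg/mL final) for 16 h at 37 C. Viability read by CellTiter-Glo luminescence after 30 min at room temperature.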

Experiment [10] is described as follows: p53 small molecule agonists, cell-based qHTS assay: qHTS cell viability counter screen (AID 1963581). Note: nearly all actives have a fitted effect of over 45% in size. An outline of the steps:
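HCT-116 p53RE-bla cells, 4,000/well, plated 5 h before compound pin transfer; 16 h at 37 C; bla substrate 2 h RT; then CellTiter-Glo, 30 min RT, luminescence.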

Experiment [11] can be described thus: p53 small molecule agonists, cell-based qHTS assay (AID 1963582; active = well fitted activation curve with a large enough effect in the signal ratio in the repeat runs, not every such curve was filed as active; the % refers to the signal ratio). An outline of the steps: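 Reporter line: p53RE-bla. Pre-incubation 5 h, 37 C, 5% CO2; compound (DMSO, pin tool) 16 h, 37 C; B/G FRET substrate 2 h RT; fluorescence intensity read.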
For experiment [12], the target named is Muscarinic acetylcholine receptor M1 (Homo sapiens) (UniProt P11229). Kind of experiment: Cholinergic receptor muscarinic 1 (CHRM1) small molecule antagonists, cell-based qHTS assay (AID 1963588). Note: nearly all actives have a fitted effect of over 40% in size. Note: potency is the fitted concentration of half-maximal effect. An outline of the steps:
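CHRM1-CHO calcium-flux assay, antagonist mode. Cells were seeded 18 h, dye-loaded 1 h at 37 C and given compound for 5 min at RT, then acetylcholine was added at 50nM. FDSS fluorescence was read 3 min; 15 concentrations, three runs.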

The nature of experiment [13]: cAMP Responsive Elements (CRE) small molecule agonists, cell-based qHTS assay (AID 1963590). An outline of the steps: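 HEK 293T CRE-bla, 2,000 cells/well, 18 h preincubation 37 C/5% CO2; cpds (DMSO) pinned, 3 h; LiveBLAzer B/G FRET substrate, 2 h RT.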
For experiment [14], the target named is Beta-2 adrenergic receptor (Homo sapiens) (UniProt P07550). Kind of experiment: Adrenergic beta2 receptor (ADRB2) small molecule antagonists, cell-based qHTS assay (AID 1963592). Note: series mostly up to about 92 µM; nearly all actives have a fitted effect of over 50% in size. An outline of the steps: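 Cells (CHO, stable ADRB2 overexpression) incubated 18-20hr at 37C; compounds added from DMSO; agonist mix (1nM isoproterenol, 100uM IBMX, 25uM Ro-20-1724) added; 0.5hr RT; d2-cAMP and anti-cAMP-cryptate added; 1hr RT; 665/615 nm read.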

In experiment [15] the target is Muscarinic acetylcholine receptor M1 (Homo sapiens) (UniProt P11229). Kind of experiment: Cholinergic receptor muscarinic 1 (CHRM1) small molecule agonists, cell-based qHTS assay (AID 1963589). Note: nearly all actives have a fitted effect of over 35% in size. The gist of the method: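 Human M1 in stable CHO line; 18 h plating, 1 h dye load 37 C; cpd added (agonist mode); Ca2+ fluorescence kinetic read, 1 s intervals; 15 conc, 3 runs.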

The nature of experiment [16]: cAMP Responsive Elements (CRE) small molecule antagonists, cell-based qHTS assay (AID 1963591; active = well fitted inhibition curve with a large enough effect in the signal ratio in the repeat runs, not every such curve was filed as active; the % refers to the signal ratio). An outline of the steps: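 Beta-lactamase reporter read by FRET substrate (LiveBLAzer B/G) after 2 h at room temperature. CRE-bla HEK293T cells had received compound plus 0.25 uM (final) NKH477 for 3 h at 37 °C.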
Experiment [17] concerns the target D(2) dopamine receptor (Homo sapiens) (UniProt P14416). Kind of experiment: Dopamine D2 receptor (DRD2) small molecule agonists, cell-based qHTS assay (AID 1963594). Note: nearly all actives have a fitted effect of over 35% in size. The gist of the method:
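HEK293 cells stably expressing DRD2 were cultured 24 h at 37 C, then given Ro20-1724 (0.1 mM final) and compounds for 10 min at room temperature. NKH477 (200nM) was then added for 30 min. cAMP was read by HTRF.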

For experiment [18] the target is unchanged. Kind of experiment: Dopamine D2 receptor (DRD2) small molecule antagonists, cell-based qHTS assay (AID 1963595; active = well fitted inhibition curve with a large enough effect in the signal ratio in the repeat runs, with a control signal flat; the % refers to the signal ratio). An outline of the steps:
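Human DRD2 antagonist qHTS measuring cAMP by HTRF. The cells are exposed to compound for 10 min, then to NKH477 (200 nM) and quinpirole (12 nM) for 30 min at RT, with Ro20-1724 (0.1 mM) present throughout.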

Experiment [19] addresses Beta-2 adrenergic receptor (Homo sapiens) (UniProt P07550). Kind of experiment: Adrenergic beta2 receptor (ADRB2) small molecule agonists, cell-based qHTS assay (AID 1963593).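 Note: CHO cells stably overexpressing human ADRB2.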 An outline of the steps: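 CHO cells stably over-expressing ADRB2 were plated overnight at 37C, then dosed with compounds plus a stimulation mix containing 100uM IBMX and 25uM Ro-20-1724 for 0.5hr at room temperature. cAMP was measured by HTRF competition, 1hr.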
% is set by controls: 0 for no effect and ±100 for the full control effect.

Gonadotropin-releasing hormone receptor (Homo sapiens), sequence (P30968 whole entry, looked up): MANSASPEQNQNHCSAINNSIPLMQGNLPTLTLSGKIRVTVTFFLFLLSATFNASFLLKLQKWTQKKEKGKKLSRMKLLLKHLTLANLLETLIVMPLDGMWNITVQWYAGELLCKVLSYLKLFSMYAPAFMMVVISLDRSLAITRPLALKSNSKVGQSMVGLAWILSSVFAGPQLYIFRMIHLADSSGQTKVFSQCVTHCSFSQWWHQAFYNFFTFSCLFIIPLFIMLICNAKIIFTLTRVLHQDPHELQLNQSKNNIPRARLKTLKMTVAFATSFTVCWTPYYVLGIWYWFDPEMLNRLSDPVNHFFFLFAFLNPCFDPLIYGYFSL
KiSS-1 receptor (Homo sapiens), sequence (Q969F8 whole entry, looked up): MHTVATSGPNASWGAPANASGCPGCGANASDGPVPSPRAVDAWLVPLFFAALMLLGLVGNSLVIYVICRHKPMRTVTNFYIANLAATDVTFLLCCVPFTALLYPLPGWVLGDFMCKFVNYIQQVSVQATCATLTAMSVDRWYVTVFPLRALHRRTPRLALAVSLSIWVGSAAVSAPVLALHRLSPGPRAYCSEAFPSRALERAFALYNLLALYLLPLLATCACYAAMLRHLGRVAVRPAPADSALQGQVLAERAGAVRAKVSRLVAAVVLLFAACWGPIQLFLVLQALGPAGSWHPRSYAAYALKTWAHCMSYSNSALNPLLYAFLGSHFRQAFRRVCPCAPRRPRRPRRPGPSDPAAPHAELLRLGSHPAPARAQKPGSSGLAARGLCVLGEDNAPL
D(2) dopamine receptor (Homo sapiens), sequence (P14416 whole entry, looked up): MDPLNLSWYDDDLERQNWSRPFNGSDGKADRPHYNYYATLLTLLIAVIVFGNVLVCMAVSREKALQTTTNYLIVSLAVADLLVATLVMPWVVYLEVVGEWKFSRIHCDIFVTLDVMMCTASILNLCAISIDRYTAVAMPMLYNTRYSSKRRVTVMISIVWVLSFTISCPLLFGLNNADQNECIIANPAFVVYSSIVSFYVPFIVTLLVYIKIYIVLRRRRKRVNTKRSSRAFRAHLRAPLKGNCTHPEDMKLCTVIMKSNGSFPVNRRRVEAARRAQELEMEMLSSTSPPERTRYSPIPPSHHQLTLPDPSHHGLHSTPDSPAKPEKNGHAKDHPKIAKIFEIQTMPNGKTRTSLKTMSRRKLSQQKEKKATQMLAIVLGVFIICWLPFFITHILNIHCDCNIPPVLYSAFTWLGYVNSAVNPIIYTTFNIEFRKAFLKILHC
Muscarinic acetylcholine receptor M1 (Homo sapiens), sequence (P11229 whole entry, looked up): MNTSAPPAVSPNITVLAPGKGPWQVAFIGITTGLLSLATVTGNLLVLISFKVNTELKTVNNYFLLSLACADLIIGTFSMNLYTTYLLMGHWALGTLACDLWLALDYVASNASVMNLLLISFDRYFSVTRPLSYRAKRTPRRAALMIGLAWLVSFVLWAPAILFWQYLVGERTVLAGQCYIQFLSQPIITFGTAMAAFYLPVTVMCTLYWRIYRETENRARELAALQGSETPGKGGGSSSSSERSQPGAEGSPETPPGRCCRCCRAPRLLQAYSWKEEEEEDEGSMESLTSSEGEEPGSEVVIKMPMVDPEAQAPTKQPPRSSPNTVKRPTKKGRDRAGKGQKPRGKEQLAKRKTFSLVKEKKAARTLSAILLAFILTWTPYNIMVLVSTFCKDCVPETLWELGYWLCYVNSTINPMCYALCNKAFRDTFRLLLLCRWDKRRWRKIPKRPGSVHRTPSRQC
Beta-2 adrenergic receptor (Homo sapiens), sequence (P07550 whole entry, looked up): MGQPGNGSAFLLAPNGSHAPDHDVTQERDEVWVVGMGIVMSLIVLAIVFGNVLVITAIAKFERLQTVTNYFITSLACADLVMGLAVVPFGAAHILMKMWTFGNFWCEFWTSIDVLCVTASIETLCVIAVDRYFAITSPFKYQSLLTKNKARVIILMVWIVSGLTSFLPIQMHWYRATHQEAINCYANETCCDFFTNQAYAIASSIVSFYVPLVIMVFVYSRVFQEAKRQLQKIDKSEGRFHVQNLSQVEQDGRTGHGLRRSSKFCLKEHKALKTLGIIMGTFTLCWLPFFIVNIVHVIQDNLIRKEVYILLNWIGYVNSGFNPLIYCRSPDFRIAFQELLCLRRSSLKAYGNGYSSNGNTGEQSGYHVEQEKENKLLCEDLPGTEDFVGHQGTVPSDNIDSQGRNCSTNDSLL

On to `O=C(CCC1CCN(Cc2ccccc2)CC1)c1ccc2c(c1)NCCCC2`, for which the Potency result in experiment [1], in [2], in [3], in experiment [6], in [7] and in experiment [8] was “inactive” each time. Further, the Potency result in [9], in experiment [10], in [11], in experiment [13] and in [14] was “inactive” in each case. Also, the result in experiment [4] and in [5] was inactive. The Potency in [12] is 3.26 µM (active).

Turning to `CC1(C)S[C@@H]2[C@H](N=CN3CCCCCC3)C(=O)N2[C@H]1C(=O)O`, the Potency result in experiment [1], in experiment [2], in [3], in experiment [6], in [7] and in [8] was “inactive” each time. The Potency result in experiment [9], in experiment [10], in experiment [11], in [12], in [15] and in experiment [16] was “inactive” each time. Besides, the Potency result in [14], in [17] and in experiment [18] was “inactive” throughout. Moreover, the result in [4] and in experiment [5] was inactive.

As to `CCN(CC)CCOC(=O)C(c1ccccc1)c1ccccc1`, the Potency entry in experiment [1], in experiment [2], in [3], in [6], in [7] and in experiment [8] was “inactive” each time. Further, the Potency entry in [9], in [10], in experiment [11], in experiment [15], in [16] and in [14] was “inactive” in each case. For the same compound, in experiment [17], the Potency entry was “inactive”. The result in experiment [4] and in experiment [5] was inactive. Also, in experiment [12], the Potency was 0.0103 µM (active).

On to `COc1cccc(-c2ccc(/C=C\CN3CCCCCC3)cc2Cl)c1`, for which the Potency in experiment [1] is 38.4 µM (active); in [9], 40.6 µM (active); in experiment [12], 0.836 µM (active). Also, the Potency result in experiment [2], in experiment [3], in experiment [6], in experiment [7], in [8] and in experiment [10] was “inactive” in each case. Moreover, the Potency entry in [11], in experiment [15] and in experiment [19] was “inactive” each time. Further, the outcome in experiment [4] and in [5] was inactive.

Consider `CCCCN1C=CN(C)C1`, for which the activity change, negative = cytotoxicity in experiment [1] was 3.2% [at 19 µM]; in [8], -6.5% [at 13.5 µM]; in [9], 1.05% [at 13.5 µM]; in experiment [10], -5.52% [at 13.5 µM]. For the same compound, the activity, positive = activation in experiment [2] was 5.6% [at 19 µM]. Moreover, the activity change in experiment [3] was 1.08% [at 11.8 µM, hits give high values]. Moreover, the activation in experiment [4] was 2.8% [at 15.8 µM]; in experiment [5], 0.0752% [at 11.8 µM]; in experiment [6], -0.103% [at 13.5 µM]; in experiment [7] it was 0.456% [at 13.6 µM]; in experiment [11], -0.772% [at 13.5 µM]; in experiment [15], 4.26% [at 15.8 µM]. In addition, the activation in [13] was -0.578% [at 19 µM]; in experiment [17] it was 0.42% [at 19 µM]. In addition, the activity, negative = inhibition in experiment [12] was 0.644% [at 12.6 µM]. Further, the activity change, negative = inhibition was -0.722% [at 18.9 µM] in experiment [16], 3.2% [at 19 µM] in experiment [14] and 2.35% [at 18.9 µM] in experiment [18].

Regarding `CCC(=O)Nc1ccc(O)cc1`, the Potency result in [1], in experiment [2], in experiment [3], in experiment [6], in experiment [7] and in [8] was “inactive” each time. In addition, the Potency entry in experiment [9], in [10], in experiment [11], in experiment [12], in experiment [15] and in [13] was “inactive” throughout. For the same compound, the Potency entry in experiment [16], in experiment [14], in experiment [17] and in experiment [18] was “inactive” in each case. For the same compound, the result in experiment [4] and in [5] was inactive.

Take `c1ccc(CC2=NCCN2)cc1`: the Potency entry in [1], in experiment [2], in experiment [3], in experiment [6], in experiment [7] and in experiment [8] was “inactive” throughout. Also, the Potency result in experiment [9], in experiment [10], in [11], in [12], in [13] and in experiment [16] was “inactive” each time. Moreover, the Potency result in experiment [14], in [19], in [17] and in [18] was “inactive” throughout. In addition, the outcome in experiment [4] and in experiment [5] was inactive.
